Experimental data published in the OligoGym collection.
Note: reference of the scale not given here.

These sequences were tested against CASP8 (assay: pooled miR-30 sensor sort-seq; sequence = guide strand). Conditions: shRNA.
Work on TACTGTGCAGTCATCGTGGGGC yielded a sensor-assay potency score (higher = more potent) of 0.503. TTTCTTGTCATCCTTGTTGCTT was tested, and the sensor-assay potency score (higher = more potent) was -0.189. Work on ATAGTCGTTGATTATCTTCAGC yielded a sensor-assay potency score (higher = more potent) of -0.538. With ATCTGATAGAGCATGACCCTGT the sensor-assay potency score (higher = more potent) was -0.509. Work on TTCTTCTGAAATCTGATAGAGC yielded a sensor-assay potency score (higher = more potent) of -0.601. For TAATAGATGATCGACCCTCCGC, the sensor-assay potency score (higher = more potent) was -0.463. For TTAGTGTGAAAGTAGGCTGAGG, the sensor-assay potency score (higher = more potent) was -0.589. TTTTGCAAAATTGTGATTGTTG showed a sensor-assay potency score (higher = more potent) of 0.0045.

The sequences below were run against CASQ1 in the same assay as above. Conditions: shRNA.
Work on TAGGACATCAAGCAGAAACTCC yielded a sensor-assay potency score (higher = more potent) of -0.771. TTCTTTGCCACCTTGCTGTCGA was tested, and the sensor-assay potency score (higher = more potent) was 0.0735. Sequence TACTTCTTGAACACATTCTTGT has a sensor-assay potency score (higher = more potent) of 0.247. ATGCTCTGAGTCTTTGCTCTTG was tested, and the sensor-assay potency score (higher = more potent) was -1.26. In the case of TTGTCTTCTAGGACTTGGGCTG, the sensor-assay potency score (higher = more potent) is reported as -0.338. TAGTTCTTTGCATTGACATTGA gave a sensor-assay potency score (higher = more potent) of -0.428. Sequence TTCTTGAACACATTCTTGTAGT has a sensor-assay potency score (higher = more potent) of 0.249. In the case of TAGCCAATGAGTTTGATCTCAT, the sensor-assay potency score (higher = more potent) is reported as -0.312. TTGTGAGGCCTTGTCATCCTCG was tested, and the sensor-assay potency score (higher = more potent) was -0.34. Work on TTGAGAGTCTCTAAGAACTCGA yielded a sensor-assay potency score (higher = more potent) of -0.0687. In the case of TTGACAATCTCCTCTTCGCTAT, the sensor-assay potency score (higher = more potent) is reported as -0.427. With AACACATTCTTGTAGTTCTTTG the sensor-assay potency score (higher = more potent) was -0.85. ATACTTCTTGAACACATTCTTG was tested, and the sensor-assay potency score (higher = more potent) was -1.25. For TTCTCAGAGTCTACCAGCCCGA, the sensor-assay potency score (higher = more potent) was -1.38. Work on TTCACCTTCAATCAATTCCACA yielded a sensor-assay potency score (higher = more potent) of -1.32. TACATTAACAAGTGATTGCTGA was tested, and the sensor-assay potency score (higher = more potent) was 0.512. In the case of TAATGCTCTGAGTCTTTGCTCT, the sensor-assay potency score (higher = more potent) is reported as -0.39. With TACAGGATTAGAGAGAGTGGGG the sensor-assay potency score (higher = more potent) was -0.52. TTGTAATGCTCTGAGTCTTTGC was tested, and the sensor-assay potency score (higher = more potent) was -1.04. TCTCTAAGAACTCGAAACCATC was tested, and the sensor-assay potency score (higher = more potent) was -1.47. TTGATCACACGGTCCACACCAT gave a sensor-assay potency score (higher = more potent) of -0.226. ATCCTTCTCAGAGTCTACCAGC showed a sensor-assay potency score (higher = more potent) of -1.1. For TTCATGGTAGAGGAGTGCCAGC, the sensor-assay potency score (higher = more potent) was -1.44.

Each sequence was assayed against CBL in the same assay as above. Conditions: shRNA.
In the case of TTTCTTCATCAAATTCTCCATA, the sensor-assay potency score (higher = more potent) is reported as -0.795. In the case of ATGCACTTCATGTAGAGCCTGT, the sensor-assay potency score (higher = more potent) is reported as 0.672. With TTTATTGTGAGGGATTGTCTGG the sensor-assay potency score (higher = more potent) was -0.649. For TATCTGAGAGAGTTCGGCGGGC, the sensor-assay potency score (higher = more potent) was -0.0196. In the case of TTTGTGAATGAATTTCTGGAGC, the sensor-assay potency score (higher = more potent) is reported as -0.665. Work on TTACATAGTTGGAATGTGGAGC yielded a sensor-assay potency score (higher = more potent) of 0.417. TTGTTGTAGGATCACCATCCAG was tested, and the sensor-assay potency score (higher = more potent) was -1.34. Sequence TTGAGGGAACACATACTCGCTG has a sensor-assay potency score (higher = more potent) of -0.612. Sequence TTTCACTTCGTCATACGTCAAA has a sensor-assay potency score (higher = more potent) of -0.674.
